In PubChem BioAssay (NCI):
This is part of a sample that, as a whole, favours compounds with a hit. Of some 83,000 tested, about 20% had one in any assay.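 Cells were grown in 96-well plates and exposed to the test compound at a single concentration for 48 hours; results are reported as percent growth, with values below 10 considered active.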 The source made the active and inactive calls.

System: HCT-116 colon
Assay: NCI-60 one-dose screen, 48 h (100 = growth as untreated, 0 = no growth, -100 = all killed)
Settings: 10 µM unless noted
Method: Growth inhibition of the HCT-116 human tumor cell line is measured as a screen for anti-cancer activity. Cells are grown in 96 well plates and exposed to the test compound for 48 hours. Compounds are tested at a single concentration, which is 10^-5 M for most compounds. The reported endpoint is percent growth (GI% or GIPRCNT), where numbers from 0 - 100% represent growth inhibition, and numbers from -100% - 0 represent cell death. For example, a value of 40 represents 60% growth inhibition. A value of 0 means no net growth occurred over the course of the experiment. A value of -40 indicates 40% of cells at the beginning of the experiment died by the end of the experiment. A value of -100 means all cells are dead at the end of the experiment.
NCI-60 Human Tumor Cell Lines Screen was performed using the standard one-dose NCI protocol, which is described in more detail at https://dtp.cancer.gov/discovery_development/nci-60/default.htm.
Compounds with GIPRCNT values below 10 were considered active. Activity score was based on GIPRCNT using the following formula: […]
Score is 0 for GIPRCNT values of 100 or above, 50 for GIPRCNT values of 0, and 100 for GIPRCNT values of -100.

Row | SMILES | growth
1 | Nc1ncnc2c1c(C(=O)NO)cn2C1OC(CO)C(O)C1O (stereo not given) | 7.69% (active)
2 | CCOc1c(Cl)cc(CNC(C)C(O)c2ccccc2)cc1OC (stereo not given) | 59.2% (inactive)
3 | Oc1ccc(O)c2c1C1(Cl)C(Cl)=C(Cl)C2(Cl)C1(Cl)Cl | 28.4% (inactive)
4 | O=C(CCc1ccco1)NC1CCN(CC2(c3ccc(Cl)cc3)CCC2)CC1 | 7.86% (active)
5 | CCC[CH2][Sn]([CH2]CCC)([CH2]CCC)[O]C(=O)CC | -88.6% (active)
6 | CCC[CH2][Sn]([CH2]CCC)([CH2]CCC)[O]C(=O)c1ccc(Cl)cc1Cl | -87.6% (active)
7 | O=CC(Br)C(Br)c1ccccc1 (stereo not given) | 2.83% (active)
8 | O=C(O)CC(Br)C(=O)CBr (stereo not given) | 100% (inactive)
9 | CC(C)(C)N(Cc1ccccc1)N=O | 106% (inactive)
10 | NC(=O)C(Cl)Cl | 107% (inactive)
11 | CC(C)CCC[C@@H](C)[C@H]1CC[C@H]2[C@@H]3CC=C4C[C@@H](OC(=O)Cc5ccc(N(CCCl)CCCl)cc5)CC[C@]4(C)[C@H]3CC[C@]12C | 103% (inactive)
12 | COC(=O)C(=[N+]=[N-])C(=O)OC | 94.2% (inactive)
13 | O=C(O)C1(Br)CC12c1ccccc1-c1ccccc12 (stereo not given) | 100% (inactive)
14 | CC1(C)CC2(CC(C)(C)c3cc(O)c(O)cc32)c2cc(O)c(O)cc21 | 85.4% (inactive)
15 | CCCCOC(=O)c1ccccc1C(=O)O.CCCCOC(=O)c1ccccc1C(=O)O.[Cu+2] | 102% (inactive)
16 | NC(Cc1ccc(O)cc1)C(=O)N/N=C/c1ccc(N(CCCl)CCCl)cc1 (stereo not given) | 84% (inactive)
17 | O=C(N/N=C/c1ccc([N+](=O)[O-])o1)c1cc([N+](=O)[O-])cc([N+](=O)[O-])c1O | 92.6% (inactive)
18 | C=CC(=O)NC(O)C(Cl)(Cl)Cl (stereo not given) | 101% (inactive)
19 | Oc1ccc(Br)cc1CN1CCN(Cc2ccc(Cl)cc2)CC1 | 22.2% (inactive)
20 | C/C(=C\C(=O)O[C@H]1[C@@H]2[C@H](C)CC[C@H]2[C@]2(C)O[C@@]1(C1CCCCC1)C[C@H]2OC(=O)CO)c1ccccc1 | 7.81% (active)

Row | SMILES | growth
21 | S=P(NC1CCCCC1)(N1CC1)N1CC1 | 93.3% (inactive)
22 | COc1ccc(C2SCC(=O)Nc3c2c(C)nn3-c2nc3ccc(C)cc3s2)cc1O (stereo not given) | 34.1% (inactive)
23 | O=c1[nH]c2cc(Cl)ccc2n1C1CCN(CCCC(c2ccc(F)cc2)c2ccc(F)cc2)CC1 | 3.23% (active)
24 | CC12CC[C@H](O)C=C1/C(=N/O)CC1C2CCC2(C)C1CC[C@@H]2O (stereo not given in full) | 93.3% (inactive)
25 | CN(C)P1(N(C)C)=NP(N(C)C)(N(C)C)=NP(N(C)C)(N(C)C)=N1 | 102% (inactive)
26 | O=C1C=CC(=O)C2C1C1(Cl)C(Cl)=C(Cl)C2(Cl)C1(Cl)Cl (stereo not given) | 36.3% (inactive)
27 | CC(=O)[O][Hg][CH2]C1(C)COC(C)([CH2][Hg][O]C(C)=O)CO1 (stereo not given) | -86.2% (active)
28 | Cn1cnnc1[S-].[Au+].c1ccc([PH+](c2ccccc2)c2ccccc2)cc1 | 3.71% (active)
29 | COc1ccc(/C=C(/C(=O)N2CCCC2)c2cc(OC)c(OC)c(OC)c2)cc1N | 23.5% (inactive)
30 | N#[N+]c1nc2nc(N)[nH]c(=O)c2[nH]1 | 96.8% (inactive)
31 | Cc1cccc(N=C2c3cc([N+](=O)[O-])ccc3-c3c2cc([N+](=O)[O-])cc3[N+](=O)[O-])c1 | -0.611% (active)
32 | Nc1c(Br)cc([N+](=O)[O-])cc1[N+](=O)[O-] | 108% (inactive)
33 | N#CC(C#N)=Cc1ccc2ccccc2c1 | 107% (inactive)
34 | CO[C@@H]1[C@H](OC(=O)NC(=O)CCl)CC[C@]2(CO2)[C@H]1[C@@]1(C)O[C@@H]1CC=C(C)C | 43.8% (inactive)
35 | COC(C)(C)CCC[C@H](C)C/C=C/C(C)=C/C(=O)OC(C)C | 83.6% (inactive)
36 | CC1=C(SCCC(=O)OCC(=O)NCCC[Te]c2ccccc2)C(=O)c2ccccc2C1=O | -12.9% (active)
37 | c1ccc(CCN2CCCCC2Cc2ccccc2)cc1 (stereo not given) | 78.1% (inactive)
38 | ClCCN(CCCl)C(c1ccccc1)c1ccc(Cl)cc1 (stereo not given) | 79.5% (inactive)
39 | CCN(CC)c1ccc(C=C2C(=O)NC(=S)NC2=O)cc1 | 93.9% (inactive)
40 | c1ccc([As]=[As]c2ccccc2)cc1 (stereo not given) | -99.4% (active)
